# Test results from publication PMC5540273 (PLoS ONE, 2017).
# Experiments:
# Details in all cases: concentration: 1 μM, replicates: in singlicate; n = 1
# RIPK4 = tested on: RIPK4
# RIPK5 = tested on: RIPK5
# ROCK2 = tested on: ROCK2
# ROS1 = tested on: ROS1
# [1] = tested on: RPS6KA4(Kin.Dom.1-N-terminal)
# [2] = tested on: RPS6KA4(Kin.Dom.2-C-terminal)
# [3] = tested on: RPS6KA5(Kin.Dom.1-N-terminal)
# [4] = tested on: RPS6KA5(Kin.Dom.2-C-terminal)
# [5] = tested on: T1, RSK1(Kin.Dom.1-N-terminal)
# T1 construct: gene RPS6KA1
# ROCK1 = tested on: ROCK1
# 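Note: KINOMEscan kinase panel screen.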
Compound,%Inh (RIPK4),%Inh (RIPK5),%Inh (ROCK2),%Inh (ROS1),%Inh [1],%Inh [2],%Inh [3],%Inh [4],%Inh [5],%Inh (ROCK1)
CNc1nc(-c2ccc3c(N)n[nH]c3c2)cc(N2C[C@@H](C(=O)Nc3ccccc3)CC[C@H]2C)n1 [GSK2298859],0%,0%,61%,36%,22%,0%,29%,50%,0%,
COc1ccc(Nc2nccc(-c3ccc(NC(=O)c4cc5cc(F)ccc5[nH]4)cc3)n2)cc1 [GSK1229496],0%,0%,10%,26%,0%,0%,0%,0%,13%,18%
COc1ccc(Nc2nccc(NCCNC(=O)Nc3cc(C)ccc3C)n2)cc1 [GSK1379899],6%,0%,14%,5%,8%,0%,49%,0%,0%,6%
Fc1ccc(-c2nc[nH]c2-c2ccncc2)cc1 [SB-217360],0%,31%,26%,5%,0%,0%,0%,19%,0%,0%
CNc1cc(-c2ccc3c(N)n[nH]c3c2)nc(N)n1 [GSK2224810],64%,0%,29%,17%,0%,15%,0%,35%,2%,
